Measurements published in PubChem BioAssay (NCI).
Several values for one entry are separate records, joined by “and”; a condition that tells them apart may be missing. Equal values may be shown once. This is part of a sample that, as a whole, favours compounds with a hit. Of some 83,000 tested, about 20% had one in any assay.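 Single-dose data. Exposure time 48 hours. Values below 10 considered active.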 Activity calls are given as the source filed them.

Each compound was assayed on HL-60(TB) leukemia (assay: NCI-60 one-dose screen, 48 h (100 = growth as untreated, 0 = no growth, -100 = all killed)). Settings: 10 µM unless noted.
`CNC(=O)c1ccc(C)c(-n2c(C)cc(OCc3ccc(F)cc3F)c(Br)c2=O)c1` was tested, and the growth was 61.1% (inactive) and 91% (inactive). For `CN1CCN(CCCN2c3ccccc3Sc3ccc(Cl)cc32)CC1`, the growth was 98.9% (inactive) and 50.7% (inactive). `O=C(Nc1ccc(Cl)c(Cl)c1)Nc1ccc(Cl)c(Cl)c1` was tested, and the growth was -56.8% (active) and 13% (inactive). For `CN1CCN(c2nc(NCCCCNc3ccnc4cc(Cl)ccc34)c3ccccc3n2)CC1`, the growth was 28.6% (inactive). In the case of `CCOCC(O)(c1ccc(Cl)cc1)c1ccc(Cl)cc1`, the growth was 106% (inactive). `O=C(Nc1cccc(Cl)c1)Nc1cc(C(F)(F)F)ccc1Cl` was tested, and the growth was -6.22% (active). With `O=C(Cc1ccccn1)C(F)(F)C(F)(F)C(F)(F)F` the growth was 105% (inactive). For `CN(C)CCCOc1c(Br)cc(/C=C/C(=O)N(C)CCc2cc(Br)c(OCCCN(C)C)c(Br)c2)cc1Br`, the growth was 81.9% (inactive). `O=c1cc(-c2cccnc2)oc2c1ccc1ccccc12` was tested, and the growth was 83.4% (inactive). With `COc1ccc(S(=O)(=O)NCCNc2nccc(-c3c(-c4cccc(F)c4)nc4sccn34)n2)cc1` the growth was 58.8% (inactive). For `CCOC(=O)/C=C1/SC(=Nc2ccc(C#N)cc2)N(Cc2ccco2)C1=O`, the growth was -26.6% (active). For `NC(=O)CSc1oc(-c2ccccc2)nc1S(=O)(=O)c1ccc(Br)cc1`, the growth was 82.1% (inactive). In the case of `O=C(CCc1nnc2sc(-c3ccc(Cl)cc3Cl)nn12)c1nc2ccccc2[nH]1`, the growth was 3.48% (active). `Cc1cc(Cl)c2c(Cl)ccc(Cl)c2n1` was tested, and the growth was 96.2% (inactive).
